For 40 compounds, outcome and AC50 results are on record in PubChem BioAssay (EPA / NIEHS).

Usually AC50 stands for the concentration giving half of the maximal activity seen.

Some compounds were tested as several samples or in several runs, with calls that do not always agree. Active and inactive are the calls of the source. The calls were made as follows: active = hit-call score of the fitted dose curve at least 0.9, where 1 is the maximum; inactive = score below 0.9.

The assay in a line: APR_HepG2_MitoticArrest_1hr: Apredica 1-hour HepG2 Assay for Mitotic Arrest (AID 2282672). The note with it: high-content imaging, actives raise or lower the signal. The protocol: APR_HepG2_1hr is a cell-based, multiplexed-readout assay that uses HepG2, a human liver cell line, with measurements taken at 1 hour after chemical dosing in a 384-well plate.APR_HepG2_MitoticArrest_1hr is one of 10 assay component(s) measured or calculated from the APR_HepG2_1hr assay. It is designed to make measurements of cell phenotype, a form of morphology reporter, as detected with fluorescence intensity signals by HCS Fluorescent Imaging technology.Data from the assay component APR_HepG2_MitoticArrest_1hr was analyzed into 1 assay endpoint. This assay endpoint, APR_HepG2_MitoticArrest_1hr, was analyzed with bidirectional fitting relative to DMSO as the negative control and baseline of activity. Using a type of morphology reporter, measures of protein for gain or loss-of-signal activity can be used to understand the signaling at the pathway-level as they relate to the gene . Furthermore, this assay endpoint can be referred to as a primary readout, because this assay has produced multiple assay endpoints where this one serves a signaling function. To generalize the intended target to other relatable targets, this assay endpoint is annotated to the cell cycle intended target family, where the subfamily is arrest.
Cells were treated with dimethyl sulfoxide (DMSO) as a solvent control at a final concentration of 0.5% v/v or with compounds in DMSO with a resulting final DMSO concentration of 0.5% v/v. Compound treatment was done at concentrations of 0.39, 0.78, 1.56, 3.12, 6.24, 12.5, 25, 50, 100, and 200 uM in duplicate on each plate. Cells were treated with compounds for 1, 24, or 72 hr. Carbonyl […] m-chloro-phenylhydrazone (CCCP) and taxol were used as positive controls for mitochondrial function and cytoskeletal stability, respectively; DMSO served as the negative control for this experiment. Cells were fixed by the direct addition of 50 uL formaldehyde in Hank's Balanced Salt Solution (HBSS) to a final concentration of 3.7%. After incubation in the fixation medium for 30 min at room temperature (293-298 K), cells were rinsed twice with HBSS and treated with cell permeabilization buffer (16 uL of 0.5% Triton X-100) for 10 min at room temperature (293-298 K) before labeling. For mitochondrial membrane potential and mitochondrial measurements, pre-fixed cells were incubated with 50 uL of MitoTracker Red CMXRos (Invitrogen) at a concentration of 250 nM for 30 min before fixation. In the remaining cases, post-fixed cells were labeled by incubation with a multiplexed mixture of primary antibodies in HBSS for 60 min at room temperature (293-298 K) to detect immunoreactivity of c-Jun (1:500), phospho-histone H3 (1:100), phospho-histone H2A.x (1:200), p53 (1:400), alpha-tubulin (1:200) and Hoechst 33342 (2 ug/mL). Cells were labeled for multiplexed imaging on two separate plates: a) Hoechst 33342, MitoTracker Red, phospho-histone H3, and alpha-tubulin, and b) Hoechst 33342, phospho-histone H2A.x, and c-Jun. A final rinse with HBSS (50 uL) was performed before analysis. The primary and secondary antibodies for the proteins were phospho-histone H3 (rabbit anti-phospho-histone H3 and FITC-donkey anti-rabbit IgG), phospho-histone H2A.x (mouse anti-phospho-histone H2A.x and FITC-donkey anti-mouse IgG), c-Jun (rabbit anti-phospho-c-Jun and Cy3-donkey anti-rabbit IgG), p53 (sheep anti-p53 and Cy5-donkey anti-sheep IgG), alpha-tubulin (mouse anti-alpha-tubulin and Cy5-donkey anti-mouse IgG). These antibodies are available as the CellCiphr HepG2 assay kit (Millipore).Digital images of each well were captured using a Cellomics ArrayScan VTI (Thermo Scientific Cellomics) (0.8 NA objective, 0.63x optical coupler, and XF-93 filter set) at 20x magnification. The images were acquired using the autofocus feature of the ArrayScan instrument, which entails the following steps. First, the camera focuses on channel 1 (Hoechst 33342), where nuclei are identified. Second, a Z offset of 1 um is used for capturing mitochondria (MitoTracker Red). […]
Regarding `N#Cc1cc(Br)c(O)c(Br)c1`, the call was inactive.

As to `CCCN(CCC)c1c([N+](=O)[O-])cc(S(N)(=O)=O)cc1[N+](=O)[O-]`, the result was inactive.

With `Cc1cc(Cl)ccc1OCC(=O)O`, the outcome was inactive.

As for `CC(C)(C)c1ccc(CSc2cnn(C(C)(C)C)c(=O)c2Cl)cc1`, the compound was classed as inactive.

As to `CN(C)C(=S)SSC(=S)N(C)C`, the result was inactive.

As to `CCCCC(CC)COC(=O)c1ccccc1C(=O)OCC(CC)CCCC` (stereo unspecified), the outcome was inactive.

Turning to `Cc1ccc(-c2c(Cl)nc(C#N)n2S(=O)(=O)N(C)C)cc1`, the outcome was inactive.

On to `Cc1c(F)c(F)c(COC(=O)C2C(/C=C(\Cl)C(F)(F)F)C2(C)C)c(F)c1F` (stereo unspecified), for which the call was inactive.

On to `COC(=O)C(C)Oc1ccc(Oc2ccc(Cl)cc2Cl)cc1` (stereo unspecified), for which the call was inactive.

Turning to `OC(c1ccc(Cl)cc1)(c1cncnc1)c1ccccc1Cl` (stereo unspecified), the compound was called inactive.

Regarding `CCOC(=O)C(Cl)Cc1cc(-n2nc(C)n(C(F)F)c2=O)c(F)cc1Cl` (stereo unspecified), the call was inactive.

With `C=CCC1=C(C)[C@@H](OC(=O)[C@@H]2[C@@H](C=C(C)C)C2(C)C)CC1=O`, the call was inactive.

With `COC(=O)c1ccccc1C(=O)OC`, the result was inactive.

Take `CS/C(C)=N/OC(=O)N(C)SN(C)C(=O)O/N=C(\C)SC`: the AC50 is 29.7 µM (active).

As to `CCOC(=O)CC(SP(=S)(OC)OC)C(=O)OCC` (stereo unspecified), the compound was classed as inactive.

In the case of `CC(C)Oc1cc(-n2nc(C(C)(C)C)oc2=O)c(Cl)cc1Cl`, the call was inactive.

On to `COc1cnc(OC)n2nc(NS(=O)(=O)c3c(OCC(F)F)cccc3C(F)(F)F)nc12`, for which the result was inactive.

Regarding `O=C(O)c1nc(Cl)ccc1Cl`, the compound was called inactive.

For `CC(Oc1ccc(Cl)cc1Cl)C(=O)O` (stereo unspecified), the compound was called inactive.

Take `CCCCOC(=O)c1ccccc1C(=O)OCCCC`: the outcome was inactive.

Regarding `CO/C=C(/C(=O)OC)c1ccccc1Oc1cc(Oc2ccccc2C#N)ncn1`, the call was inactive.

Take `Fc1ccc(Oc2ccnc3cc(Cl)cc(Cl)c23)cc1`: the outcome was inactive.

As for `CNC(=O)ON=CC(C)(C)SC`, the outcome was inactive.

Take `CCNc1nc(Cl)nc(NC(C)C)n1`: the outcome was inactive.

Regarding `COC(=O)N(OC)c1ccccc1COc1ccn(-c2ccc(Cl)cc2)n1`, the result was inactive.

For the compound `COP(=S)(OC)Oc1nc(Cl)c(Cl)cc1Cl`, the compound was classed as inactive.

As to `C=CC1(C)OC(=O)N(c2cc(Cl)cc(Cl)c2)C1=O` (stereo unspecified), the compound was called inactive.

Turning to `N#Cc1nn(-c2c(Cl)cc(C(F)(F)F)cc2Cl)c(N)c1S(=O)C(F)(F)F` (stereo unspecified), the compound was called inactive.

On to `CCc1nn(C)c(C(=O)NCc2ccc(C(C)(C)C)cc2)c1Cl`, for which the compound was called inactive.

`COc1ccc(C(c2ccc(OC)cc2)C(Cl)(Cl)Cl)cc1`: the result was inactive.

Consider `O=C(O)COc1nc(Cl)c(Cl)cc1Cl`, for which the call was inactive.

Turning to `COC(=O)C=C(C)OP(=O)(OC)OC`, the compound was called inactive.

For `CCNc1nc(Cl)nc(NCC)n1`, the call was inactive.

On to `COc1nc(C)nc(NC(=O)NS(=O)(=O)c2ccccc2Cl)n1`, for which the call was inactive.

In the case of `COc1nc(NC(C)C)nc(NC(C)C)n1`, the call was inactive.

In the case of `COc1nc(C)nc(NC(=O)NS(=O)(=O)c2ccccc2CCC(F)(F)F)n1`, the result was inactive.

Take `C=CCC1=C(C)C(OC(=O)C2C(C=C(C)C)C2(C)C)CC1=O` (stereo unspecified): the compound was called inactive.

On to `CC1COC(Cn2cncn2)(c2ccc(Oc3ccc(Cl)cc3)cc2Cl)O1` (stereo unspecified), for which the outcome was inactive.

With `C#CCOS(=O)OC1CCCCC1Oc1ccc(C(C)(C)C)cc1` (stereo unspecified), the call was inactive.

In the case of `CCCCNC(=O)OCC#CI`, the AC50 was 28.8 µM (active) and the call was inactive.
